Test [1] has as its system RAW-Dual. Put plainly: NF-kB SEAP reporter activity, fold change vs agonist alone; higher = enhanced NF-kB activity. As to conditions: library stock concentration (final ~1000-fold dilution): 10 mM. Put shortly:
(§1)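 Supernatant from RAW-Dual macrophages was read after 20 hours for IRF by QuantiLuc luminescence and for NF-κB by QuantiBlue absorbance at 620 nm. The cells (50,000 cells/well in DMEM, 384-well plates, 37 °C, 5% CO2) had received 50 nL of library stock by pin tool and, 1 h later, a PRR agonist. Reporter activity is expressed relative to agonist-alone wells as fold change, and wells were flagged cytotoxic if IncuCyte confluency was under 70% of agonist controls in both mask sets.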

In test [2] the test system is RAW-Dual. Briefly: NF-kB SEAP reporter activity, fold change vs agonist alone; cytotoxicity flag (confluency mask): cytotoxic (confluency <70% of control); higher = enhanced NF-kB activity. Put shortly: as §1
Test [3] concerns RAW-Dual. Put plainly: NF-kB SEAP reporter activity, fold change vs agonist alone; cytotoxicity flag (confluency mask): not cytotoxic; higher = enhanced NF-kB activity. Put shortly:
as §1

Setting [4] is: cytotoxicity flag (confluency mask): cytotoxic (confluency <70% of control), agonist: Imiquimod (TLR7) […].
Where [5] appears, read: cytotoxicity flag (confluency mask): cytotoxic (confluency <70% of control), agonist: MPLA (TLR4) […].
Setting [6] is: agonist: ODN 1826 (TLR9) 0.5 ug/mL.
Where [7] appears, read: agonist: Pam2CSK4 (TLR2/6) 0.1 ug/mL.
The mark [8] stands for this setting: agonist: Pam3CSK4 (TLR2/1) 0.1 ug/mL.
Where [9] appears, read: cytotoxicity flag (confluency mask): not cytotoxic, agonist: Imiquimod (TLR7) […].
Where [10] appears, read: cytotoxicity flag (confluency mask): not cytotoxic, agonist: MPLA (TLR4) […].

SMILES strings stand for the structures. In all, about 2,900 compounds were measured (“NF-kB SEAP reporter activity, fold change vs agonist alone”: median about 0.99, highest 2% from about 2.6 on). The sample as a whole holds a higher share of the highest values than the screen did.

In the case of `C=CCNC1=C2CC(C)CC(OC)C(O)C(C)/C=C(\C)C(OC(N)=O)C(OC)/C=C\C=C(/C)C(=O)NC(=CC1=O)C2=O` (stereo unspecified), the “NF-kB SEAP reporter activity” value in the test on RAW-Dual [1] (setting [4]) was 0.313; in the test on RAW-Dual [1] (setting [5]) it was 0.516.

Consider `C=CCNC1=C2CC(C)CC(OC)C(O)C(C)/C=C(\C)C(OC(N)=O)C(OC)/C=C\C=C(/C)C(=O)NC(=CC1=O)C2=O` (stereo unspecified) (library stock concentration (final ~1000-fold dilution): 10 mM), for which the “NF-kB SEAP reporter activity” value in the test with RAW-Dual [2] (agonist: LPS (TLR4) 0.1 ug/mL) worked out at 0.289; in the test on RAW-Dual [2] (setting [6]), 0.221; in the test with RAW-Dual [2] (setting [7]), 0.0862; in the test on RAW-Dual [2] (setting [8]), 0.182.

`COc1ccc2c(c1)c(C1=C(c3c[nH]c4ccccc34)C(=O)NC1=O)cn2CCCN(C)C` (library stock concentration (final ~1000-fold dilution): 10 mM): the “NF-kB SEAP reporter activity” value was found to be 1.23 in the test with RAW-Dual [2] (agonist: LPS (TLR4) 0.1 ug/mL), 0.346 with RAW-Dual [2] (setting [6]), 1.25 in the test with RAW-Dual [2] (setting [7]) and 1.82 with RAW-Dual [2] (setting [8]).

Turning to `COc1ccc2c(c1)c(C1=C(c3c[nH]c4ccccc34)C(=O)NC1=O)cn2CCCN(C)C`, the “NF-kB SEAP reporter activity” value in the test on RAW-Dual [1] (setting [4]) came out at 2.44; in the test on RAW-Dual [1] (setting [5]), 1.71.

Consider `CN(C)CCCn1cc(C2=C(c3c[nH]c4ccccc34)C(=O)NC2=O)c2ccccc21`, for which the “NF-kB SEAP reporter activity” value with RAW-Dual [1] (setting [4]) stood at 1.13; in the test with RAW-Dual [1] (setting [5]), 1.59.

With `CN1CCN(c2nc(C3=C(c4c[nH]c5ccccc45)C(=O)NC3=O)c3ccccc3n2)CC1` (library stock concentration (final ~1000-fold dilution): 10 mM), the “NF-kB SEAP reporter activity” value in the test on RAW-Dual [2] (agonist: LPS (TLR4) 0.1 ug/mL) was determined as 2.03; with RAW-Dual [2] (setting [6]), 1.29; in the test with RAW-Dual [2] (setting [7]) it was 1.84; in the test with RAW-Dual [2] (setting [8]), 3.14.

As to `CN1CCN(c2nc(C3=C(c4c[nH]c5ccccc45)C(=O)NC3=O)c3ccccc3n2)CC1`, the “NF-kB SEAP reporter activity” value worked out at 2.99 in the test on RAW-Dual [1] (setting [4]) and 2.19 in the test on RAW-Dual [1] (setting [5]).

Take `CN(C)CCCn1cc(C2=C(c3c[nH]c4ccccc34)C(=O)NC2=O)c2ccccc21` (library stock concentration (final ~1000-fold dilution): 10 mM): the “NF-kB SEAP reporter activity” value in the test with RAW-Dual [2] (agonist: LPS (TLR4) 0.1 ug/mL) turned out to be 0.346; in the test on RAW-Dual [2] (setting [6]) it was 0.491; in the test with RAW-Dual [2] (setting [7]), 0.833; in the test on RAW-Dual [2] (setting [8]) it was 0.564.

`Cc1ncc(NC(=O)c2cccc(C(F)(F)F)c2)cc1-c1cnc(OC2CCOCC2)c(N2CCOCC2)c1`: the “NF-kB SEAP reporter activity” value with RAW-Dual [1] (setting [9]) was 0.898; with RAW-Dual [1] (setting [10]) it was 1.04.

In the case of `Cc1ncc(NC(=O)c2cccc(C(F)(F)F)c2)cc1-c1cnc(OC2CCOCC2)c(N2CCOCC2)c1` (library stock concentration (final ~1000-fold dilution): 10 mM), the “NF-kB SEAP reporter activity” value turned out to be 1.31 in the test with RAW-Dual [3] (agonist: LPS (TLR4) 0.1 ug/mL), 0.938 in the test on RAW-Dual [3] (setting [6]), 0.495 with RAW-Dual [3] (setting [7]) and 0.711 in the test with RAW-Dual [3] (setting [8]).

As to `Cc1cc(C)c2c(c1)C(N(Cc1cc(C(F)(F)F)cc(C(F)(F)F)c1)c1nnn(C)n1)CCCN2CC1CCC(C(=O)O)CC1` (stereo unspecified) (library stock concentration (final ~1000-fold dilution): 10 mM), the “NF-kB SEAP reporter activity” value in the test on RAW-Dual [3] (agonist: LPS (TLR4) 0.1 ug/mL) was determined as 0.632; with RAW-Dual [3] (setting [6]), 0.635; in the test on RAW-Dual [3] (setting [7]), 0.484; with RAW-Dual [3] (setting [8]) it was 0.444.

Consider `Cc1cc(C)c2c(c1)C(N(Cc1cc(C(F)(F)F)cc(C(F)(F)F)c1)c1nnn(C)n1)CCCN2CC1CCC(C(=O)O)CC1` (stereo unspecified), for which the “NF-kB SEAP reporter activity” value with RAW-Dual [1] (setting [9]) is 0.911; with RAW-Dual [1] (setting [10]), 1.14.

Take `CC(C)CC(NC(=O)C(NC(=O)c1cccc(-c2ccccc2)n1)C(C)O)B(O)O` (stereo unspecified) (library stock concentration (final ~1000-fold dilution): 10 mM): the “NF-kB SEAP reporter activity” value was 0.629 in the test on RAW-Dual [3] (agonist: LPS (TLR4) 0.1 ug/mL), 1.53 in the test with RAW-Dual [3] (setting [6]), 0.976 in the test on RAW-Dual [3] (setting [7]) and 0.594 in the test with RAW-Dual [3] (setting [8]).

Take `CC(C)CC(NC(=O)C(NC(=O)c1cccc(-c2ccccc2)n1)C(C)O)B(O)O` (stereo unspecified): the “NF-kB SEAP reporter activity” value in the test on RAW-Dual [1] (setting [9]) is 2.29; in the test on RAW-Dual [1] (setting [10]), 0.997.

Take `CCOC(=O)/C=C/c1ccc(O)c(OC)c1`: the “NF-kB SEAP reporter activity” value in the test on RAW-Dual [1] (setting [9]) is 1.08; in the test on RAW-Dual [1] (setting [10]) it was 1.2.

`CCOC(=O)/C=C/c1ccc(O)c(OC)c1` (library stock concentration (final ~1000-fold dilution): 10 mM): the “NF-kB SEAP reporter activity” value was determined as 0.998 in the test on RAW-Dual [3] (agonist: LPS (TLR4) 0.1 ug/mL), 1.03 with RAW-Dual [3] (setting [6]), 0.959 in the test with RAW-Dual [3] (setting [7]) and 1.07 in the test with RAW-Dual [3] (setting [8]).

Consider `COc1ncc(-c2ccc3nccc(-c4ccnnc4)c3c2)cc1NS(=O)(=O)c1ccc(F)cc1F` (library stock concentration (final ~1000-fold dilution): 10 mM), for which the “NF-kB SEAP reporter activity” value with RAW-Dual [3] (agonist: LPS (TLR4) 0.1 ug/mL) was determined as 6.18; with RAW-Dual [3] (setting [6]), 0.959; in the test on RAW-Dual [3] (setting [7]), 2.26; in the test with RAW-Dual [3] (setting [8]), 0.801.

As for `COc1cc2nccc(Oc3ccc(NC(=O)Nc4ccc(F)cc4F)c(F)c3)c2cc1OC` (library stock concentration (final ~1000-fold dilution): 10 mM), the “NF-kB SEAP reporter activity” value in the test on RAW-Dual [2] (agonist: LPS (TLR4) 0.1 ug/mL) was 0.806; in the test with RAW-Dual [2] (setting [6]), 0.587; in the test with RAW-Dual [2] (setting [7]), 0.463; in the test on RAW-Dual [2] (setting [8]) it was 0.717.

Take `COc1cc2nccc(Oc3ccc(NC(=O)Nc4ccc(F)cc4F)c(F)c3)c2cc1OC`: the “NF-kB SEAP reporter activity” value in the test with RAW-Dual [1] (setting [4]) stood at 0.799; in the test on RAW-Dual [1] (setting [5]) it was 0.975.

As for `COc1ncc(-c2ccc3nccc(-c4ccnnc4)c3c2)cc1NS(=O)(=O)c1ccc(F)cc1F`, the figures for the “NF-kB SEAP reporter activity” value in the test on RAW-Dual [1] (setting [9]) and with RAW-Dual [1] (setting [10]) were 0.912 and 0.957, respectively.

As for `CC1CNCCCN1S(=O)(=O)c1cccc2cncc(F)c12.Cl.O.O` (stereo unspecified) (library stock concentration (final ~1000-fold dilution): 10 mM), the “NF-kB SEAP reporter activity” value with RAW-Dual [3] (agonist: LPS (TLR4) 0.1 ug/mL) worked out at 1.11; in the test on RAW-Dual [3] (setting [6]), 0.99; in the test with RAW-Dual [3] (setting [7]), 1.27; with RAW-Dual [3] (setting [8]), 1.5.

With `CC1CNCCCN1S(=O)(=O)c1cccc2cncc(F)c12.Cl.O.O` (stereo unspecified), the entries for the “NF-kB SEAP reporter activity” value in the test with RAW-Dual [1] (setting [9]) and in the test with RAW-Dual [1] (setting [10]) were 1.01 and 1.08, respectively.

Consider `COC(=O)NC(C(=O)N1CCCC1c1ncc(-c2ccc(-c3ccc(-c4cnc(C5CCCN5C(=O)C(NC(=O)OC)C(C)C)[nH]4)cc3)cc2)[nH]1)C(C)C.Cl.Cl` (stereo unspecified), for which the “NF-kB SEAP reporter activity” value in the test with RAW-Dual [1] (setting [10]) came to 1.76.

For `COC(=O)NC(C(=O)N1CCCC1c1ncc(-c2ccc(-c3ccc(-c4cnc(C5CCCN5C(=O)C(NC(=O)OC)C(C)C)[nH]4)cc3)cc2)[nH]1)C(C)C.Cl.Cl` (stereo unspecified) (library stock concentration (final ~1000-fold dilution): 10 mM), the “NF-kB SEAP reporter activity” value with RAW-Dual [3] (agonist: LPS (TLR4) 0.1 ug/mL) turned out to be 1.85; with RAW-Dual [3] (setting [6]), 0.91; in the test with RAW-Dual [3] (setting [7]), 1.02; in the test on RAW-Dual [3] (setting [8]), 0.606.

For the molecule `CC(C)CN(CC(O)C(Cc1ccccc1)NC(=O)OC1CCOC1)S(=O)(=O)c1ccc(N)cc1` (stereo unspecified), the “NF-kB SEAP reporter activity” value in the test with RAW-Dual [1] (setting [9]) was determined as 1.3; with RAW-Dual [1] (setting [10]), 1.6.

Turning to `CC(C)CN(CC(O)C(Cc1ccccc1)NC(=O)OC1CCOC1)S(=O)(=O)c1ccc(N)cc1` (stereo unspecified) (library stock concentration (final ~1000-fold dilution): 10 mM), the “NF-kB SEAP reporter activity” value came to 1.41 in the test with RAW-Dual [3] (agonist: LPS (TLR4) 0.1 ug/mL), 1.74 in the test on RAW-Dual [3] (setting [6]), 1.45 with RAW-Dual [3] (setting [7]) and 1.32 in the test on RAW-Dual [3] (setting [8]).

`CC1CCOC2Cn3cc(C(=O)NCc4ccc(F)cc4F)c(=O)c(O)c3C(=O)N12` (stereo unspecified) (library stock concentration (final ~1000-fold dilution): 2 mM): the “NF-kB SEAP reporter activity” value in the test with RAW-Dual [3] (agonist: LPS (TLR4) 0.1 ug/mL) came out at 1.23; in the test on RAW-Dual [3] (setting [6]), 0.967; in the test with RAW-Dual [3] (setting [7]) it was 0.958; in the test with RAW-Dual [3] (setting [8]), 0.873.

(Values after the supplement of paper PMC10037445.)
